# rCAG RNA binder: binders of r(CAG) RNA repeats, primary screen, biochemical, fluorescence | r(CAG) RNA repeat, TO-PRO-1 dye displacement fluorescence | 1.3% of 370,000 active | AID 651821, 2012 | inhibition, % at 3 µM;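 active = inhibition above the plate cutoff, the mean of all test compounds on that plate plus 3 SD, cut at about 35% in these data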;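 note: 0% = DMSO alone and 100% = 100 µM mitoxantrone as full dye displacement; higher means more dye released from RNA so lower well fluorescence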
# ABHD5 PLIN5 PPI: ABHD5-PLIN5 interaction inhibitors, primary screen, cell lysate, split luciferase complementation, luminescence | Perilipin-5 (Homo sapiens) + 1-acylglycerol-3-phosphate O-acyltransferase ABHD5 (Homo … | Split G. princeps luciferase complementation, 4 h | inhibition, % at 4 µM | 0.78% of 360,000 active | AID 602281, 2012;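 active = inhibition above the mean inhibition across every tested compound plus 3 SD, cut at about 22% in these data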;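 note: 0% = DMSO only wells and the 100% control is not disclosed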
# NOD2 RIPK2 PPI: NOD2-RIPK2 binding disruptors in cells, primary screen, fluorescence, CHO cells, BLA complementation. Receptor-interacting serine/threonine-protein kinase 2 (Homo sapiens), O43353. CCF4 ratio. inhibition, % at 4.98 µM. 0.38% of 360,000 active. AID 624267, 2012; in the data active = inhibition above about 21%;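 note: 0% = vehicle only and 100% = reference blocker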
# TLR9-MyD88 block: inhibitors of TLR9-MyD88 association in cells, primary screen, cell-based, CHO, BLA complementation, fluorescence; Toll-like receptor 9 (Homo sapiens) + Myeloid differentiation primary response protein …; CCF4 FRET ratio; inhibition, % at 4.98 µM; 0.21% of 340,000 active;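 active = inhibition above the mean over all tested compounds plus 3 SD, cut at about 21% in these data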;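 note: 0% = DMSO only wells and 100% = clavulanate BLA inhibitor control wells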
# TLR4-MyD88 BLA: inhibitors of TLR4-MyD88 association in cells, primary screen, cell-based, HeLa CL3-4, BLA complementation, FRET ratio; 0.18% of 200,000 active; Toll-like receptor 4 (Homo sapiens) + Myeloid differentiation primary response protein …; inhibition, % at 8.4 µM; HeLa CL3-4 TLR4/MyD88 BLA complementation; AID 861, 2007; in the data active = inhibition above about 25%;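 note: 0% = vehicle and 100% = reference inhibitor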
# PRMT1 inh: PRMT1 methyltransferase inhibitors, primary screen, biochemical, fluorescence polarization; inhibition, % at 2.79 µM; Protein arginine N-methyltransferase 1 (Homo sapiens), Q99873; recombinant PRMT1, activity-based probe fluorescence polarization; AID 652257, 2013; 1.3% of 370,000 active;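 active = inhibition above about 21% made by adding two undisclosed values, limit read from the data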
# ABHD5 PLIN5 conf: ABHD5-PLIN5 interaction inhibitors, confirmation, biochemical, luminescence; 67% of 2,200 active; AID 651612, 2012; shares compounds with ABHD5 PLIN5 PPI; inhibition, % at 4 µM; in the data active = inhibition above about 23%;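 note: 0% = DMSO vehicle wells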
# HNF4 split-luc: HNF4 dimerization inhibitors, counter-screen for ABHD5-PLIN5 interaction inhibitor project, biochemical, split-luciferase complementation, luminescence. shares compounds with ABHD5 PLIN5 PPI. inhibition, % at 4 µM. 77% of 2,200 active. AID 651674, 2012;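 active = mean inhibition across replicate wells exceeding the computed hit threshold, cut at about 13% in these data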;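 note: light from luciferase halves that rejoin when HNF4 fusion proteins dimerize; 0% = DMSO only wells and the 100% control is not given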
# Target sequence (P41235 whole entry, looked up, the tested form may be a part): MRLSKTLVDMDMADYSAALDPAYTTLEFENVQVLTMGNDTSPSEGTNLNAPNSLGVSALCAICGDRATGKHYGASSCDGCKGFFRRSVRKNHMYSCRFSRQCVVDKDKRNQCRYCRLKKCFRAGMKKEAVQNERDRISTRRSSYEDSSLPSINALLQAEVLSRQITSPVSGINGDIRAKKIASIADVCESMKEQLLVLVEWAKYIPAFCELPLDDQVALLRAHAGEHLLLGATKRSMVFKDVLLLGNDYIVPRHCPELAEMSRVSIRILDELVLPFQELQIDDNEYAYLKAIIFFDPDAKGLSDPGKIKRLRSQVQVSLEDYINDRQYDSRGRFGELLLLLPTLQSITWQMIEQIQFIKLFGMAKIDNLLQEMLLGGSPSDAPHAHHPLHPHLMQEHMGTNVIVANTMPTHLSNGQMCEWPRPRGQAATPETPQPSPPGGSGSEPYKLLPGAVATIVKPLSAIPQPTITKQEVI
# * marks the source's active call; other numbers are inactive results; · = not tested or not shown. Hits are enriched below; roughly 3.3% of the tested compounds scored in any of these assays.
SMILES,rCAG RNA binder,ABHD5 PLIN5 PPI,NOD2 RIPK2 PPI,TLR9-MyD88 block,TLR4-MyD88 BLA,PRMT1 inh,ABHD5 PLIN5 conf,HNF4 split-luc
CCOC(=O)[C@H]1[C@H]2COc3ccccc3[C@@H]2N2C(=O)CNC(=O)[C@@]12C,-0.3,2.8,4.4,7.9,·,-3.4,·,·
COCCCN1CCN(C2Cc3ccccc3Sc3ccc(Cl)cc32)CC1 (configuration not stated),-7.2,25.2*,-9.9,7.3,-6.6,4.6,17.3,3.3
Cc1cc(-c2ccccc2)nc(Nc2nc3c(C)cccc3c(=O)[nH]2)n1,7.5,0.1,-0.2,-4.8,·,1.4,·,·
COc1ccccc1NC(=O)CSc1nnc(-c2ccco2)o1,-0.4,-1.3,0.4,-1.9,-2.6,1.8,·,·
CC1(C)CC(NS(=O)(=O)c2ccc(C(C)(C)C)cc2)CC(C)(C)N1,-0.9,0.4,-10.1,4.5,·,1.5,·,·
O=c1[nH][nH]c2c1[C@H](c1ccc(Cl)cc1)O[C@H](C1CC1)C2,7.4,23.2*,-12.5,·,·,4.2,38.2*,24.6*
Cc1ccc(-c2oc3ncnc(N)c3c2-c2ccc(C)cc2)cc1,4.5,24.3*,-17.8,0.5,-7.5,-1.3,6.9,4.0
CC(=O)Oc1ccc(Cl)cc1CN(C(C)=O)C1CCCCC1,-0.7,3.4,-2.2,4.1,·,0.2,·,·
COc1ccc(S[C@]2(C(=O)N3CCCC3)CC(=O)N(S(=O)(=O)c3ccc(F)cc3)[C@@H]2c2ccc(OC)cc2)cc1,10.7,·,·,·,·,20.3,·,·
CC(C)(C)NC(=O)C(c1ccncc1)N(Cc1ccco1)C(=O)c1ccc(-c2ccccc2)[nH]1 (configuration not stated),1.0,30.1*,-2.6,11.5,-8.4,3.0,31.4*,43.5*
CC(C)[C@H](NS(=O)(=O)c1ccccc1)C(=O)OCC(=O)N1N=C(c2ccc(Cl)cc2)CC1c1ccco1 (some centres not stated),34.0,24.1*,5.4,0.6,-9.7,15.3,47.6*,56.2*
CC(NC(=O)COC(=O)COc1cccc2c1OC(C)(C)C2)c1ccccc1 (configuration not stated),-6.7,0.6,-8.1,1.2,·,-1.4,·,·
COC(=O)C1=C(C)N(Cc2ccco2)C(=O)/C1=C\c1ccc([N+](=O)[O-])cc1,13.0,69.7*,7.8,5.2,14.1,23.6*,98.4*,95.2*
CC[C@@H](C)[C@@H]1CN([C@@H](C)CN2CCC[C@H]2CN2C(N)=NC[C@@H]2Cc2ccccc2)C(=N)N1CCc1ccc(Cl)c(Cl)c1,·,34.1*,-2.5,-5.7,·,·,17.3,5.5
COc1ccc(Br)cc1/C=C/C(=O)c1ccc(NC(C)=O)cc1,9.6,27.0*,-0.1,4.9,13.3,-5.1,85.5*,81.3*
Cc1ccc(C2CC2C(=O)NNC(=S)Nc2cccc(C)c2)cc1 (configuration not stated),9.6,-3.4,0.4,3.0,-3.1,-2.6,·,·
COc1ccc(OCCN2CCC(C(=O)NC(c3ccsc3)c3ccccc3C)CC2)cc1 (configuration not stated),4.9,0.4,-1.3,·,·,-2.5,·,·
CC1(C)C(=O)C=CC(=O)C(C)(C)C(=O)C=CC(=O)C(C)(C)C2=CC=C(O2)C(C)(C)C(=O)C=CC1=O,4.1,2.2,-0.1,0.1,·,4.0,·,·
CC(Cc1c[nH]c2ccccc12)C(=O)NCc1ccco1 (configuration not stated),0.9,-5.4,2.9,-5.2,·,-0.6,·,·
CSc1ccc(CN(C)CC(=O)Nc2ccc(NC(C)=O)cc2)cc1,-6.1,101.9*,-15.4,6.6,-20.3,-0.3,6.0,3.6
CCC(C)NC(=O)c1ccc(Cl)c(S(=O)(=O)Nc2ccccc2N2CCOCC2)c1 (configuration not stated),2.0,0.1,2.6,-8.2,·,-3.1,·,·
COc1ccc2cc(-c3ccccc3)c(=O)oc2c1,2.5,-4.6,-7.6,-3.7,·,-1.9,·,·
COc1ccc(N2CCCCn3c2nc2c3c(=O)n(C)c(=O)n2C)cc1,-8.5,-1.3,-4.6,11.2,-4.8,-1.0,·,·
COCCOC(=O)/C(=C\c1cc(C(C)(C)C)c(O)c(C(C)(C)C)c1)C(C)=O,-8.1,44.2*,7.7,3.0,·,1.4,80.4*,72.1*
COc1ccc(C2NCCc3c2[nH]c2ccccc32)cc1COc1ccc(F)cc1 (configuration not stated),16.6,29.3*,12.3,0.8,8.5,-1.2,15.6,18.4*
SMILES,rCAG RNA binder,ABHD5 PLIN5 PPI,NOD2 RIPK2 PPI,TLR9-MyD88 block,TLR4-MyD88 BLA,PRMT1 inh,ABHD5 PLIN5 conf,HNF4 split-luc
COc1cccc(CNC(=S)OC2CCC23CCC(c2ccccc2)CC3)c1 (configuration not stated),7.0,·,·,·,·,7.6,·,·
O=S(=O)(c1ccccc1)N1N=C(c2ccccc2)CC1c1ccccc1F (configuration not stated),6.6,-6.0,9.3,0.6,·,3.1,·,·
O=C(C=Cc1ccccn1)c1ccccc1,3.9,79.0*,10.3,-6.0,·,12.2,92.8*,103.0*
CCOC(=O)Cc1csc(SCn2nnc3ccccc3c2=O)n1,0.5,-2.1,-2.0,2.0,13.3,-1.8,·,·
Cc1ccc(-n2nc3c(N4CCC(C(=O)NCCc5ccco5)CC4)nnc(C)c3c2C)cc1,5.4,30.2*,-3.1,-2.7,·,20.7,14.2,11.9
O=c1c(C(c2ccc(O)cc2)c2c(O)nc3n(c2=O)CCCS3)c(O)nc2n1CCCS2,7.7,28.6*,0.6,-8.1,-7.7,17.5,83.7*,71.4*
COc1ccc(-c2csc(CCN3N=C(C)CC3=O)n2)cc1,11.0,-5.1,5.6,3.0,11.5,3.8,·,·
Cc1cccc(CNC(=O)c2cc(S(=O)(=O)N3CCOCC3)cn2C)c1,-1.4,11.2,-11.2,-1.3,·,-6.1,·,·
O=C(/C=C/c1ccccc1[N+](=O)[O-])c1ccccc1Br,0.3,81.6*,0.7,-0.6,20.3,3.1,98.5*,97.8*
CNCCCOc1ccc(C)cc1OC,2.2,56.7*,-11.2,-2.6,-4.9,5.0,1.9,-0.5
O=C(CSc1nc2ccccc2o1)NN=C/C=C/c1ccccc1,9.4,·,·,·,·,15.2,·,·
CCN(C(=O)CCc1cn(CC)c2ccccc12)c1ccc(Oc2cccnc2)cc1,2.3,·,·,·,·,-7.0,·,·
Oc1c(C(c2ccccc2)N2CCCCC2)ccc2ccccc12 (configuration not stated),15.0,37.6*,-17.0,-0.4,·,9.9,96.1*,47.7*

# Bioassay records from PubChem.
